Source: PubChem BioAssay
Shown are actives, neighbours in structure and some others; about 4% of the full set was active somewhere.
CF NFkB block – inhibitors of cystic fibrosis induced NF-kB; KKLEB NF-kB-GFP reporter, PAF-induced, GFP fluorescence overnight; inhibition, % at 5 µM; 360,000 tested, 0.86% active; AID 588850;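 active = at least 50% inhibition at 5 µM, scaled per plate between neutral and stimulator controls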;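 note: PAF is a Pseudomonas aeruginosa culture filtrate used as stimulus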
TROY signal inh – inhibitors of TROY-dependent NF-kB signaling. Q293 LMP1-TROYcd NF-kB luciferase reporter, 4 h. inhibition, % at 10 µM. 360,000 tested, 0.98% active. AID 1347056;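 active = compounds whose plate-normalised and pattern-corrected inhibition of the luciferase reporter signal at the single screening dose is 50% or more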
Peg3 prom inh – inhibitors of Peg3 promoter; HeLa PEG-Prom luciferase reporter, luminescence, overnight; inhibition, % at 20 µM; 360,000 tested, 1.7% active;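 active = inhibition of at least 50% at 20 µM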
HIF-2a block – inhibitors of HIF-2a; 786-0 RCC cells HIF-2a reporter, luciferase luminescence, overnight; 360,000 tested, 0.72% active; inhibition, % at 18.8 µM;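 active = inhibition of the luminescence signal of 40% or more relative to plate controls, in a single-dose primary screen at 18.75 µM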
KKLEB tox – reduces viability of KKLEB cystic fibrosis airway cells; KKLEB CF airway cells viability, ATPlite luminescence, overnight; hits give low values; cells stimulated with P. aeruginosa culture filtrate; activity change (cytotoxicity), % at 5 µM; 360,000 tested, 0.36% active;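 active = corrected activity change at or below -50% at 5 µM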
TWEAK-Fn14 inh – blocks TWEAK-Fn14 interaction in a reporter cell assay. TWEAK-stimulated Fn14 reporter cells, luciferase luminescence, 8 h. inhibition, % at 10 µM. 360,000 tested, 2% active. AID 1159606; in the data active = inhibition above about 50%
Each line names hits and unclear results; the compound was inactive in the other large screens.

O=S(=O)(NCCCNS(=O)(=O)c1c(F)cccc1F)c1ccc2c(c1)OCCO2	none
Cc1nn(-c2ccccc2)c(C)c1NC(=O)COc1ccccc1C#N	none
COc1ccc(OC)c(S(=O)(=O)N2c3ccccc3CC2C)c1 (stereo not given)	Peg3 prom inh 55.7
CC1([N+](=O)[O-])COC2(CCCCC2)OC1	none
COc1cccc(/C=N/Nc2ncnc3scc(-c4ccccc4)c23)c1O	Peg3 prom inh 60, TWEAK-Fn14 inh 63
CC(=O)Oc1c(I)cc(I)cc1C(=O)Nc1ccc(Cl)cc1	CF NFkB block 70, TROY signal inh 52, TWEAK-Fn14 inh 52
COc1ccc(S(=O)(=O)Nc2cccc3c2O[C@H](CN(C)C(=O)Nc2ccccc2)[C@@H](C)CN([C@H](C)CO)C3=O)cc1	none
CC(C)N(C)CCOC(=O)C1COc2ccccc2O1 (stereo not given)	none
COCCn1c(SCC(=O)Nc2sccc2C(N)=O)nc2cc(Cl)ccc2c1=O	Peg3 prom inh 52.0
O=C(Cc1ccccc1)Nc1ccc(NC(=O)c2ccco2)nc1	none
NC(=O)c1cccc(Nc2nc(C(N)C3CCCCC3)cs2)n1 (stereo not given)	none
Cc1ccc(NC(NC(=O)Cc2ccccc2)C(Cl)(Cl)Cl)cc1 (stereo not given)	none
CC(C)OCCCNC(=O)Cn1ccc2cc(S(=O)(=O)N3CCCCC3)ccc21	none
O=C1/C(=C/Nc2ccc3c(c2)OCO3)CCc2ccccc21	KKLEB tox -53
COc1ccc(-c2sc3cc4c(cc3c2-c2ccc(OCCN3CCOCC3)cc2)OCO4)cc1	none
CCC(CC)NC(=O)c1cc2c(C)nn(Cc3ccccc3Cl)c2s1	TWEAK-Fn14 inh 74.0 (no result: TROY signal inh)
Cc1ccc(C2=Nc3ccccc3N=C(c3ccco3)C2)c(O)c1	TROY signal inh 50
C=CCNc1cc(F)ccc1S(=O)(=O)NCC=C	none
COCOCCn1cc(CN2CCS(=O)(=O)N(Cc3ccc(-c4ccc(Cl)c(Cl)c4)cc3)C(C)C2=O)nn1 (stereo not given)	Peg3 prom inh 93
COc1ccc(-c2c(C)[nH]n3c(=O)c(Cc4ccccc4)c(C)nc23)cc1OC	none
CC(C)(C)C(=O)c1c(N)[nH]c(C(=O)c2ccccc2)c1-c1c(F)cccc1F	none (no result: CF NFkB block, Peg3 prom inh, KKLEB tox)
CNc1nc(NCc2ccccc2)c2sccc2n1	none
COc1cc(C2C3=C(Nc4ncnn42)c2ccccc2CC3)cc(OC)c1OC (stereo not given)	KKLEB tox -52.1
Cc1nnc(SC(C)C(=O)Nc2ccc(N3CCOCC3)cc2)n1Cc1ccccc1 (stereo not given)	none
COc1ccc(C(=O)/C=C/c2cc(OC)c(O)c(OC)c2)c(F)c1	TWEAK-Fn14 inh 56.5
O=C(N/N=C/c1ccccc1)c1ccc2c(c1)OCO2	TWEAK-Fn14 inh 59
CCc1ccc(N(CC(=O)NCc2ccco2)C(=O)CCC(=O)Nc2nccs2)cc1	none
Cc1cnn(C(=O)c2cc(-c3ccccn3)nc3ccc(Cl)cc23)c1	none
CCc1ccc2oc(-c3cc(N)ccc3O)nc2c1	none
Cc1ccc(S(=O)(=O)N2CCCCC2)cc1NCC(=O)Nc1ccc(Br)cc1F	TROY signal inh 52.6, TWEAK-Fn14 inh 80.0
O=C(CN1CCN(S(=O)(=O)c2ccccc2)CC1)NC(=O)NCc1ccco1	TWEAK-Fn14 inh 94.5
O=C(Nc1ccc([N+](=O)[O-])cc1)C1COc2ccccc2O1 (stereo not given)	none
Clc1ccc(C2Nc3cccc4cccc(c34)N2)c(Cl)c1	none
COc1cccc(C2=NO[C@@H]3C(=O)N(c4ccc5c(c4)OCCO5)C(=O)[C@H]23)c1OC	TROY signal inh 68.9, TWEAK-Fn14 inh 77.3
Cc1nn(CC(=O)NCCCN2CCC(Cc3ccccc3)CC2)c(=O)c2cc(-c3ccccc3)nn12	Peg3 prom inh 100.4
Cc1ccc(-n2c(SCC(N)=O)nc3c(oc4ccccc43)c2=O)cc1	none
Cc1noc2ncnc(Oc3ccc4ccccc4c3)c12	none
O=C(O)C1C2OC(C(Br)C2Br)C1C(=O)O (stereo not given)	none
Cc1oc2c(c1C(=O)c1ccc(Cl)cc1)C(=O)C(=O)c1ccccc1-2	CF NFkB block 86.2, Peg3 prom inh 107.0, HIF-2a block 93.8, KKLEB tox -62.2, TWEAK-Fn14 inh 90.9
Cc1cc(/C=C2\SC(=S)N(C)C2=O)c(C)n1-c1ccccc1O	TROY signal inh 60.7, TWEAK-Fn14 inh 96.5
CCc1cc2c(=O)c(-c3cscn3)coc2c(CN(C)C)c1O	TROY signal inh 66
Cn1nnnc1SCc1cn2cccnc2n1	TWEAK-Fn14 inh 87 (no result: TROY signal inh)
Cn1nnnc1SCC(=O)Nc1ccc(C(=O)N2CCN(Cc3ccccc3F)CC2)cc1	none
N/C(=N\OC(=O)/C=C/c1ccccc1)c1cccnc1	none
COc1ccc(-c2coc3c(C(=O)Nc4cccnc4)cccc23)c(C)c1	TWEAK-Fn14 inh 66.0
COCCn1c(=O)[nH]c2cc(C(=O)N3CCN(c4ccc(Cl)cc4)CC3)ccc2c1=O	none
CCN1C[C@@H]2[C@@H]3C(=O)N(C)C(=O)[C@@H]3[C@](CC)(C1=O)N2C(=O)c1ccc(C(C)(C)C)cc1	none
O=[N+]([O-])c1ccc(O)c(/C=N/Nc2ccccn2)c1	CF NFkB block 69.0, KKLEB tox -65.1
COc1cc(NCc2ccccc2O)c2ncccc2c1	none
COc1cc2c(-c3ccccc3O)nc3c(c(C)nn3-c3ccccc3)c2cc1OC	Peg3 prom inh 57.0
Nc1ccc(Oc2ccc3c(c2)C(=O)NC3=O)cc1	none
O=[N+]([O-])CC(c1ccccc1)c1c[nH]c2ccccc12 (stereo not given)	none
COCCN1C(=O)c2ccccc2C1c1nnnn1Cc1ccccc1 (stereo not given)	none (no result: CF NFkB block, Peg3 prom inh, KKLEB tox)
Cc1ccc(-n2nc3c(N4CCC(C(=O)NCc5cccc(F)c5)CC4)nnc(C)c3c2C)cc1	none
C/C(=C\c1cccc(Cl)c1Cl)C(=O)c1c(C)cc(C)[nH]c1=O	TWEAK-Fn14 inh 72.4
O=C(O)CCc1ccc(-c2ccc(F)cc2)n1NC(=O)c1ccco1	none
Nc1ncnc2c1ncn2[C@@H]1O[C@H](C(=O)N(CCC2=CCCCC2)CC2CC2)[C@@H](O)[C@H]1O	none
CN(C(=O)c1cccc(NC(=O)Cc2ccc(NC(=O)C3CCCN(C(=O)CCc4ccccc4)C3)cc2)c1)C1CCC1 (stereo not given)	none
Cc1ccc(NC(=O)c2cc(-c3cc(Cl)ccc3C)n[nH]2)cc1NS(C)(=O)=O	TWEAK-Fn14 inh 64.5
COc1ccc(NC(=O)c2cc(-c3cc(Cl)ccc3C)n[nH]2)cn1	none
COc1cccc(CNCCc2c[nH]c3ccccc23)c1OCc1ccc(F)cc1	Peg3 prom inh 105
C=CC[C@H](CC(=O)NCCO)C(=O)NCCOC(=O)[C@@H](CC=C)Cc1ccc(F)cc1	none
N#Cc1c(Sc2ncc(C(F)(F)F)cc2Cl)nsc1C/C=N\OCc1ccccc1Br	TWEAK-Fn14 inh 66.7 (no result: TROY signal inh)
